High-throughput results: PubChem BioAssay, National Center for Advancing Translational Sciences (NCATS)
Only some compounds are listed: those with a hit (about 4.6% of all), similar ones and a draw of the others.
D1 potentiator – enhances dopamine response at the human D1 receptor; 360,000 tested, 0.036% active; HEK293 TREx D1 cells, calcium flux, dopamine EC20 potentiation; AID 504651; P21728; potentiation, % at 10 µM; in the data active means potentiation above about 30%
Target sequence (P21728 whole entry, looked up): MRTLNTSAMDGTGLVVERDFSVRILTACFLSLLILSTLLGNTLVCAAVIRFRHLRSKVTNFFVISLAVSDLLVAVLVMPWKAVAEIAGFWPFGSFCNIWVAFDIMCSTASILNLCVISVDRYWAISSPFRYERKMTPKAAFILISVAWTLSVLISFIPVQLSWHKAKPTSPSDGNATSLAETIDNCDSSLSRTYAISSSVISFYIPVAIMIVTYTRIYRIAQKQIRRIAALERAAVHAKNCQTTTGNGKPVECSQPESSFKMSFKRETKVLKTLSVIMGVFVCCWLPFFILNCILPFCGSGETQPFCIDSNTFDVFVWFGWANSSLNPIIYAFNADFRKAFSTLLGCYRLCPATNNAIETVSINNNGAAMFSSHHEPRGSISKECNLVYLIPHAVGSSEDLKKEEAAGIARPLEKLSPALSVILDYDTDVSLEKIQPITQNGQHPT
Epigenetic derep – epigenetic control regulation, reporter derepression | murine LDR cells, GFP reporter derepression, 30 h | Potency, µM (doses to about 53.9 µM), actives largely listed as activators | 280,000 tested, 0.2% active | AID 1865; active means well fitted activation curve with a large enough effect; inconclusive means small, poorly fitted or top-dose-only effect; further: nearly all actives have a fitted effect of over 60% in size
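Reporter derepression read as number of fluorescent GFP-positive objects, 20-120 um in size, counted by laser-scanning cytometer. Mouse LDR line with an epigenetically silenced CMV-GFP locus; compound incubation 30 h, 37 C.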
D1 ag – activates the human D1 dopamine receptor; P21728; HEK293 T-REx D1 cells, calcium flux, agonist mode; 360,000 tested, 1% active; activation, % at 2 µM
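Inducible HEK293 T-REx D1 cells, force-coupled to calcium signalling, were plated at 4000 cells/well with tetracycline and held overnight at 30 C. After no-wash calcium dye loading, compound-evoked calcium rise over 180 s flagged agonists.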
TRHR ag – agonists of human TRH receptor | TRHR cells, calcium flux fluo-8, FDSS agonist mode | activation, % at 2 µM | 360,000 tested, 0.18% active
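Read-out: compound-evoked intracellular calcium rise in TRHR cells, fluo-8 dye, kinetic FDSS fluorescence at 1 s/cycle following a 10-cycle baseline. Cells cultured overnight before dye loading (30 min–1.5 h, RT).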
D1 antag – human D1 dopamine receptor antagonism. activity change, negative = inhibition, % at 10 µM. AID 504652. 360,000 tested, 3.2% active. P21728. HEK293 TREx D1 cells, calcium flux, dopamine EC80; active compounds read low; in the data active means activity change below about -30%
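Cells carrying a force-coupled, tetracycline-inducible human D1 receptor report calcium flux. Each well gets a 10 s baseline, compound with 180 s monitoring, then an EC80 dopamine stimulus with a second 180 s kinetic read.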
TRHR PAM – allosteric enhancers of human TRH receptor; TRHR cells, fluo-8 calcium fluorescence, EC20 TRH enhancement; enhancement, % at 2 µM; 360,000 tested, 0.66% active; AID 493056; in the data active means enhancement above about 30%
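TRHR-expressing cells loaded with fluo-8 calcium dye were read kinetically (ex 480/em 530) during compound addition, then stimulated with an EC20 of TRH (10 nM final). Enhancement of the Gq-mediated intracellular calcium response was scored.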
Each line names hits and unclear results; the compound was inactive in the other large screens; ! = a repeat was not active. Unless noted, no stated cut-off is given here; in the data, active means activation above about 30%; inactive means the rest.

COc1cc(=O)n(C)c2c(OC[C@@H](O)C(C)(C)O)cccc12	none (no result: D1 potentiator, D1 ag, TRHR ag, D1 antag, TRHR PAM)
Cc1ccc(S(=O)(=O)c2c(Nc3ccc(C)c(C)c3)sc(C(=O)c3ccc4c(c3)OCO4)c2N)cc1	D1 ag 68
CCCCN(C)CCCNC(=O)Cn1ncc2c3ccccc3n(Cc3ccccc3F)c2c1=O	none
O=C(CSc1nc(-c2cccs2)nc2cc(=O)[nH]n12)Nc1cccc(C(F)(F)F)c1	D1 antag -38
COc1ccc(S(=O)(=O)N2Cc3ccccc3CC2C(=O)Nc2ccc(C)cc2)cc1OC (centres undefined)	none
O=S(=O)(Cc1ccc(Cl)cc1)N1CCCCCC1	none (no result: Epigenetic derep)
COc1cccc(OC(=O)CSc2nnc(-c3cccs3)o2)c1	none
Cc1cc(NC(=O)Nc2cccc([N+](=O)[O-])c2)no1	none
CCc1ccc(NC(=O)CSC2=Nc3ccccc3C3=NC(CCC(=O)NCc4cccs4)C(=O)N23)cc1 (centres undefined)	none
CCOc1ccccc1CNC(=O)Cn1nc(N2CCN(c3ccccc3)CC2)ccc1=O	none
C=CCOc1ccc(Br)cc1CNC(C)(C)CO	D1 antag -42.2
Cc1ccccc1OCCOC(=O)c1ccc(S(=O)(=O)N2CCCC2)cc1	D1 antag -31 (no result: Epigenetic derep)
Cc1ccc(Oc2nccc(-c3ccc(Cl)cc3)n2)cc1	D1 antag -30.4
CCCCCC(=O)Nc1c2c(nc3ccccc13)CCC2	TRHR PAM 31.7 (no result: Epigenetic derep)
Cn1cc(/C=N/n2cnc3scc(-c4ccccc4)c3c2=O)c2ccccc21	D1 antag -44.0
CCN(CC)CCNC(=O)C(=O)Nc1c2c(nn1-c1ccc(F)cc1)CSC2	none (no result: D1 antag)
Cc1cc(C)c(C)c(C(=O)CSc2nnc(-c3ccc4[nH]c(C)c(C)c4c3)o2)c1C	none
CCN1CCN(S(=O)(=O)c2ccc(OC)c(NC(=O)c3ccccc3)c2)CC1	D1 antag -48 (no result: Epigenetic derep)
Cc1ccc2c(c1)N(C(=O)N1CCC(C(=O)NCc3cccc(Br)c3)CC1)CCO2	none
O=C(O)c1c(C(=O)N2N=C3/C(=C/c4ccccc4)CCCC3C2c2ccccc2)cccc1[N+](=O)[O-] (centres undefined)	none
c1ccc2c(c1)OCCOCCOCCOCCOc1ccccc1OCCOCCOCCO2	D1 antag -32
CCOP(=O)(OCC)c1nc(-c2ccc(Cl)cc2Cl)oc1N1CCCCC1	none
CN(C(=O)CSc1nnc(COc2ccccc2)o1)c1ccccc1	none
Cc1ccc2c(=O)cc(C(=O)N(Cc3ccc(C(C)(C)C)cc3)C3CCS(=O)(=O)C3)oc2c1 (centres undefined)	D1 antag -74.6
CCOC(=O)c1ccc(COC(=O)CCc2nc3ccccc3[nH]c2=O)o1	none
O=C(COc1ccccc1Cl)Nc1ccc(S(=O)(=O)N2CCOCC2)cc1	none (no result: Epigenetic derep)
COCCNC(=O)C(c1ccc(C)o1)N(Cc1ccc(OC)cc1)C(=O)Cn1nnc2ccccc21 (centres undefined)	D1 ag 56
O=C(NCCCN1CCN(c2ccccc2)CC1)Nc1ccccc1C(F)(F)F	none
Cc1cccc(NC(=O)CSc2nc3n[nH]c(C)c3c(=N)n2-c2cccc(Cl)c2)c1	D1 antag -35
Cc1ccccc1NC(=O)Nc1ccc2c(c1)OCO2	none (no result: Epigenetic derep)
Cc1cccc(CNC(=O)c2cc3cc(S(=O)(=O)N4CCCCC4)ccc3n2C)c1	D1 antag -46
CCOC(=O)c1nc(NCc2ccc(Cl)cc2)c2c(C)noc2n1	D1 antag -49
CCCn1cnc2c(sc3nc4c(cc32)CSC(C)(C)C4)c1=O	D1 antag -41
COc1ccc(CNC(=O)Cn2c(SCC(=O)N(C)c3ccccc3)nc3ccccc32)cc1	none
CCN1CCN(C(c2ccc(Cl)cc2)c2c(O)cc(C)n(CCOC)c2=O)CC1 (centres undefined)	D1 antag -38.8
Cc1ccccc1NC(=O)c1ccc(N(Cc2ccccc2)S(C)(=O)=O)cc1	TRHR PAM 35.8
CNC(=O)C1CC(=O)N(Cc2ccc3c(c2)OCO3)C(=Nc2ccc(OC)cc2)S1 (centres undefined)	D1 antag -30
CCOc1ccc(C2C(C#N)=C(N)SC(N)=C2C#N)cc1OCC	none
Cc1oc(-c2ccccc2F)nc1CS(=O)(=O)CC(=O)NCCCN1CCN(C)CC1	none (no result: Epigenetic derep)
Cc1ccc(NC(=O)c2cc(S(=O)(=O)N3CCCc4ccccc43)ccc2F)cc1F	D1 antag -31
O=S(=O)(Nc1ccc(Cl)cc1Cl)c1cc(Cl)ccc1Cl	none (no result: D1 potentiator, D1 ag, TRHR ag, D1 antag, TRHR PAM)
Cc1ccc(NC(=O)c2ccc(F)c(S(=O)(=O)NCCc3ccccc3)c2)cc1F	D1 antag -30
CC1(C)C(=O)C(c2ccccc2)=C2CN3C(=O)N(CCc4ccccc4)C(=O)C3(Cc3ccc(F)cc3)C=C21 (centres undefined)	none (no result: D1 potentiator, D1 ag, TRHR ag, D1 antag, TRHR PAM)
O=C(Nc1ccc(Cl)cc1)N1CCC(c2nc(-c3cccs3)no2)CC1	D1 antag -46
CCN(CC)CCSc1nnc2c3cc(F)ccc3n(CC)c2n1	none
CCOC(=O)N1CCC(Nc2c(N3CCN(c4cc(Cl)ccc4C)CC3)c(=O)c2=O)CC1	D1 antag -30 (no result: D1 potentiator)
COc1ccccc1N(CC(=O)NCCc1ccccc1)S(C)(=O)=O	none
Cc1ccc(C)c(OCCSc2nc3ccccc3n2CC(=O)N2CCOCC2)c1	none
CCC1(c2ccc(OC)cc2)NC(=O)N(CC(=O)N2CCc3ccccc32)C1=O (centres undefined)	D1 ag 38.8 (no result: Epigenetic derep)
CC(=O)NC1=NN(C(C)=O)C(C)(c2ccc(C)o2)S1 (centres undefined)	none
CCc1ccc(C2CC(=O)N(c3cccc(C(F)(F)F)c3)C3=C2C(=O)OC3)cc1 (centres undefined)	none
CC(NC(=O)Nc1ccc([N+](=O)[O-])cc1)C(c1ccccc1)N1CCOCC1 (centres undefined)	D1 ag 173
CCOC(=O)c1nc(Nc2ccc(C(=O)OCC(C)C)cc2)c2ccccc2n1	none
CC(=O)Nc1ccc(S(=O)(=O)N2CCC(c3ccncc3)CC2)cc1	D1 antag -37
COc1ccc(CNC(=O)CSc2nnc3nc(C)cc(C)n23)cc1OC	none
COc1cccc(CNC(=O)CCCN2C(=O)CSc3c2c(C)nn3-c2ccccc2)c1	none
CCC(=O)N1CCc2cc(Br)cc(S(=O)(=O)CCC(=O)N3CCN(c4ccc(OC)cc4)CC3)c21	none
COCCNC(=O)CN(c1ccccc1OC)S(C)(=O)=O	D1 antag -30
COc1ccccc1N1CCN(CCCNC(=O)c2cnn(-c3ccc(C)c(C)c3)c2C2CCN(C(=O)OC(C)(C)C)CC2)CC1	none
Clc1ccccc1Cn1nnc(-c2ccccc2)n1	D1 antag -35
C=CCNC(=O)c1onc(CSc2ccc(F)c(F)c2)c1C(=O)O	D1 ag 30.5
